# Giardia killer: Giardia lamblia killing; Giardia lamblia trophozoite viability; activity change, % at 7.66 µM, hits read low; actives 0.15% (n = 340,000); in the data active = activity change below about -80%; inconclusive = between about -30% and that limit;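 also: parasites exposed to compound for two days anaerobically before the ATP read; % is scaled to controls: 0 for no effect and ±100 for the full control effect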
#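 Luminescence from cellular ATP indicates surviving trophozoites (100 cells/well) following 48 hrs anaerobic compound treatment at 37 deg C; signal develops 15-30 min at room temperature.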
# HepG2 tox-1: kills HepG2 cells in TGF-b inhibitor counter-screen; AID 588856; HepG2 CAGA-GFP viability, ATP luminescence, 18 h; actives 0.76% (n = 410,000); Potency, µM (titrated, usually from 46.1 µM), for the others: at the highest dose activity change, negative = cytotoxicity, actives largely listed as cytotoxic; also: potency is read from the fitted curve at half-maximal effect
#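 CellTiter-Glo luminescence gave cytotoxicity after 18 hours at 37 degrees C. The cells were HepG2 CAGA-GFP in 1% FBS DMEM, stimulated with 500 pg/mL TGF-beta after compound addition. %Activity was normalised to no-cell wells (complete cell-killing) and DMSO (no toxicity), and curves were fitted and classified.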
# HT1080 IDH1KD tx: HT-1080 IDH1 knockdown cell toxicity (counter line); Potency, µM (titrated, usually from 46.1 µM), for the others: at the highest dose activity, negative = toxicity, actives largely listed as cytotoxic; HT-1080 IDH1 knockdown viability, ATP luminescence, 48 h; actives 2% (n = 360,000);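 also: potency is read from the fitted curve at half-maximal effect; 0% = DMSO wells and -100% = cell-free medium wells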
#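 Luminescent ATP read-out (CellTiter-Glo, 10 min at room temperature) after 48 h compound exposure at 37 °C gave viability of IDH1-knockdown HT-1080 cells. Activity was normalised to DMSO and cell-free wells, then fitted as concentration-response curves.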
# TGFb inhibitor: TGF-b pathway inhibition. HepG2 CAGA-GFP TGF-b/SMAD3 reporter, GFP fluorescence, 18 h; TGF-beta stimulated, 500 pg/mL final. Potency, µM (doses to about 46.1 µM), for the others: top-dose activity, negative = inhibition, actives largely listed as inhibitors. actives 1.2% (n = 410,000). AID 588855; also: potency is read from the fitted curve at half-maximal effect; % is scaled to controls: 0 for no effect and ±100 for the full control effect; nearly all actives have a fitted effect of over 65% in size
#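 Inhibition of TGF-beta-driven CAGA-GFP reporter expression in HEPG2 cells is measured by cellular GFP fluorescence after 18 h stimulation with 500 pg/mL recombinant TGF-beta in 1% FBS medium at 37 degrees C.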
# IL1B secr inh: inflammasome signaling inhibition, IL-1 beta readout; THP-1 LPS/ATP IL-1B secretion, AlphaLISA, 16 h; stronger effect = lower value; activity change, % at 57.5 µM; actives 4.7% (n = 360,000); AID 743279; in the data active = activity change below about -50%; inconclusive = mostly about -30% to -49%; also: % is scaled to controls: 0 for no effect and ±100 for the full control effect
#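 Secreted IL-1B measured by AlphaLISA bead assay after 16 h compound exposure of THP-1 cells; compounds (final up to 57.5 uM) added 1 h before LPS (250 ng/mL) and ATP (1.25 mM) stimulation; lower signal means less secretion.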
# HT1080NT lethal: kills 2HG-producing HT-1080-NT fibrosarcoma cells; HT-1080-NT fibrosarcoma viability, CellTiter-Glo ATP luminescence, 48 h; Potency, µM (top dose mostly 46.1 µM), for inactives: top-dose activity, negative = less viability, most hits filed as cytotoxic; actives 1.6% (n = 360,000); AID 686970;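 also: NT is the 2HG producing partner of a matched IDH1 knockdown line; potency is read from the fitted curve at half-maximal effect; 0% = DMSO-treated cells and -100% = media-only wells without cells; nearly all actives have a fitted effect of over 55% in size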
#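 Toxicity toward the 2HG-producing NT line was scored as %Activity, normalised to DMSO and no-cell wells, from CellTiter-Glo luminescence after 48 hours' treatment.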
# TGFb confirm: TGF-b pathway inhibition, cherry-pick retest; shares compounds with TGFb inhibitor; HepG2 CAGA-GFP TGF-b reporter, GFP fluorescence, 18 h; cells stimulated with TGF-beta, 500 pg/mL; Potency, µM (doses to about 46.1 µM), inactives show top-dose activity, negative = inhibition, usual class: inhibitors; actives 63% (n = 1,600); AID 720534; also: potency is read from the fitted curve at half-maximal effect; % is scaled to controls: 0 for no effect and ±100 for the full control effect; nearly all actives have a fitted effect of over 65% in size
# HepG2 tox-2: toxic to HepG2 cells in TGF-b counterscreen; actives 27% (n = 1,600); HepG2 CAGA-GFP viability, ATP luminescence, 18 h; cells stimulated with TGF-beta, 500 pg/mL; Potency, µM (doses to about 46.1 µM), for inactives: at the highest dose activity, negative = cytotoxicity, usual class: inhibitors; shares compounds with TGFb inhibitor; also: potency is read from the fitted curve at half-maximal effect; % is scaled to controls: 0 for no effect and ±100 for the full control effect; nearly all actives have a fitted effect of over 70% in size
# TGFb CCL64 inh: TGF-b inhibition, CCL64 orthogonal assay. shares compounds with TGFb inhibitor. CCL64 CAGA-GFP reporter, TGF-b stimulated, GFP fluorescence, 18 h. Potency, µM (top dose mostly 46.1 µM), for inactives: at the top dose activity, negative = inhibition, actives largely listed as inhibitors. actives 41% (n = 1,600). AID 720536; also: potency is read from the fitted curve at half-maximal effect; nearly all actives have a fitted effect of over 65% in size
# TGFb COP inh: blocks TGF-b signaling in HepG2 COP reporter. actives 3% (n = 1,600). HepG2 COP-GFP TGF-b reporter, GFP fluorescence, 18 h; cells stimulated by added recombinant TGF-beta. Potency, µM (doses to about 46.1 µM), for the others: at the top dose activity, negative = inhibition, actives largely listed as inhibitors. shares compounds with TGFb inhibitor; also: potency is read from the fitted curve at half-maximal effect; nearly all actives have a fitted effect of over 70% in size
# An asterisk follows results filed as active; u = inconclusive; x = no result given. Shown are actives, neighbours in structure and some others; about 6.5% of the full set was active somewhere. Unless noted, calls follow the shape of the dose curve; as a rule, active = well fitted curve in the direction sought with a large enough effect; inconclusive = small, poorly fitted or top-dose-only effect, or another doubt; inactive = no such curve, though single readings can be large; an effect the other way counts as inactive or inconclusive.
SMILES,Giardia killer,HepG2 tox-1,HT1080 IDH1KD tx,TGFb inhibitor,IL1B secr inh,HT1080NT lethal,TGFb confirm,HepG2 tox-2,TGFb CCL64 inh,TGFb COP inh
OCC1OC(n2ccc3c(NO)ncnc32)C(O)C1O (stereo unspecified),2.9,0.501µM*,0.411µM*,0.282µM*,-102.2*,1.64µM*,1.16µM*,0.581µM*,1.3µM*,39.6%
CC(=O)c1c(C)oc2ccc(N(C(=O)C3CCCCC3)S(=O)(=O)c3cc([N+](=O)[O-])ccc3C)cc12,-17.7,19.2%,5.3%,-14.9%,16.1,5.2%,x,x,x,x
Cc1nn(C)c2c1c(C(F)(F)F)cc(=O)n2C(C)C(=O)N1CCN(c2ccccc2)CC1 (stereo unspecified),x,-3.9%,x,-6.6%,x,x,x,x,x,x
CC(C)c1ccc(NC(=O)/C(C#N)=C/c2ccncc2)cc1,15.9,-27.1%,-2.7%,-11.7%,0.0,-4.5%,x,x,x,x
COc1ccc(NC(=O)Nc2cccc3c2O[C@H](CN(C)S(=O)(=O)c2ccc(F)cc2)[C@@H](C)CN([C@H](C)CO)C3=O)cc1,12.1,-9.3%,-9.3%,u,-20.5,0.4%,x,x,x,x
Cc1ccc(Cl)cc1Nc1nn2c(=O)c3ccc(C(=O)N4CCCC(C)C4)cc3nc2s1 (stereo unspecified),x,-19.1%,x,-25.2%,x,x,x,x,x,x
Nc1ncnc2c1ncn2[C@@H]1O[C@H](C(=O)NCc2ccc(OC(F)(F)F)cc2)[C@@H](O)[C@H]1O,x,-28.8%,-14.4%,u,-26.1,-1.3%,u,-14.6%,-14.9%,-0.5%
CC(C)OCCCn1c(=S)[nH]c2ncccc2c1=O,2.8,-1.0%,27.8%,-6.6%,-6.9,17.2%,x,x,x,x
Cc1ccc(OCC(=O)Nc2nonc2-c2ccc(C)c(C)c2)cc1C,x,-31.6%,x,-27.8%,x,x,x,x,x,x
COc1cccc(CN(C(=O)Cc2c[nH]c3ccccc23)C(C(=O)NC2CCCCC2)c2ccc(C)o2)c1 (stereo unspecified),-9.3,-10.9%,u,15.8µM*,-67.8*,-21.4%,25.9µM*,u,u,22.9%
CC(=O)Nc1ccc(NC2=C/C(=N/S(=O)(=O)c3cccs3)c3ccccc3C2=O)cc1,-13.3,6.31µM*,9.2µM*,5.01µM*,-95.2*,16.4µM*,2.59µM*,3.26µM*,9.2µM*,5.17µM*
Cc1ccc2nc(-c3ccccn3)c(Nc3ccccc3C)n2c1,7.4,-22.8%,13µM*,3.16µM*,71.8,13µM*,8.2µM*,u,u,32.6%
CCC1Nc2ncnc(N3CCc4ccccc4C3)c2N(Cc2ccc(Br)cc2)C1=O (stereo unspecified),x,-10.7%,u,12.6µM*,-94.9*,u,18.4µM*,18.4µM*,-80.9%,27.7%
S=C(Nc1ccccn1)c1ccccn1,1.9,-62.3%,u,7.08µM*,19.6,u,-22.3%,u,u,5.9%
CCN1CCN(c2ccc(S(=O)(=O)N3CCCCC3)cc2NC(=O)/C=C/c2ccc(F)cc2)CC1,-6.9,-74.8%,-4.0%,u,u,-3.7%,x,x,x,x
OCC1OC(n2cnc3c(NCc4ccccc4O)ncnc32)C(O)C1O (stereo unspecified),1.9,-70.8%,9.2µM*,1.78µM*,-86.0*,13µM*,1.16µM*,4.11µM*,u,45.4%
N/C(=N\N=C\c1cccc(O)c1)c1nonc1N,9.6,-18.0%,u,u,-13.3,u,x,x,x,x
Cc1nnc(SCC(=O)N/N=C/c2cn(-c3ccccc3)nc2-c2ccccc2)n1-c1ccccc1,-3.9,-0.4%,u,7.08µM*,-78.4*,u,u,-22.8%,u,7.8%
CCCc1nnc(NC(=O)C(CC)OC(=O)c2cc(C)nc3ccccc23)s1 (stereo unspecified),7.2,5.2%,2.0%,u,30.0,-0.6%,u,1.4%,7.8%,4.6%
COc1ccc(C(N)c2csc(Nc3ncccn3)n2)cc1 (stereo unspecified),x,-7.0%,-14.5%,1.7%,-9.8,-13.9%,x,x,x,x
O=C1CCNc2ccc(-c3ccccc3)cc21,10.3,-5.2%,-0.1%,19.5%,0.0,-1.1%,x,x,x,x
CCc1cc2c(SCC(=O)Nc3ccc(NC(C)=O)cc3)ncnc2s1,-0.8,-25.0%,0.5%,2.7%,-14.7,-19.7%,x,x,x,x
CC1=Nc2cc(C(=O)NC3CCC(C)CC3)ccc2Sc2c(C)ccc(C)c21 (stereo unspecified),x,-25.1%,x,u,x,x,x,x,x,x
COc1ccc(C2CC(c3ccccc3OC(C)=O)=NN2C(=O)/C=C/c2ccccc2)cc1OC (stereo unspecified),-8.4,-21.5%,u,10µM*,-25.8,-19.8%,18.4µM*,-24.9%,u,2.3%
O=[N+]([O-])c1cccc(N=Nc2ccc(O)cc2O)c1,u,-27.3%,5.8µM*,2.51µM*,-67.6*,u,11.6µM*,8.2µM*,5.8µM*,65.5%
CN(c1ccccc1)S(=O)(=O)c1cccc(NC(=O)C2=NN(c3ccccc3)C(=O)CC2)c1,-12.9,-14.2%,-16.1%,u,25.3,-12.8%,x,x,x,x
COc1ccccc1CNC(=S)NCc1ccc(Cl)cc1,-13.3,-39.2%,-5.6%,u,7.2,-1.0%,x,x,x,x
Cc1ccc(NC(=O)c2nc[nH]c2C(=O)NCCCNC(=O)c2[nH]cnc2C(=O)Nc2ccc(C)cc2)cc1,16.7,-1.6%,15.3%,u,-19.3,16.7%,u,u,u,u
O=C(COC(=O)CNC(=O)c1cc(Cl)cc([N+](=O)[O-])c1)NC(=O)NCc1ccco1,-9.7,-0.9%,1.8%,5.2%,21.2,3.0%,x,x,x,x
CCN(CC)CC(C)(C)C(=O)/C=C/c1ccc(/C=C/C(=O)C(C)(C)CN(CC)CC)cc1,-4.1,5.01µM*,1.64µM*,4.47µM*,-2.7,5.8µM*,3.26µM*,3.26µM*,4.61µM*,u
